Reference: PubChem BioAssay (EPA / NIEHS)
Results filed as inconclusive are left out. Calls of active or inactive are those of the source. The calls were made as follows: active = hit-call score of the fitted dose curve at least 0.9, where 1 is the maximum; inconclusive = response in the unintended direction; inactive = score below 0.9.

molecular target: Estrogen receptor (Homo sapiens) + Estrogen receptor beta (Homo sapiens) (UniProt P03372+Q92731); test: OT_ER_ERaERb_0480: Odyssey Thera (OT) 8-hour HEK293T Protein-Complementation Assay for Estrogen Receptor-alpha/-beta Heterodimer (AID 2283352)
Summary of the method: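 HEK293T cells expressing ER-alpha/ER-beta LBD fusions to complementary reporter fragments were dosed with compound for 8 hours. Heterodimer formation was read as increased nuclear (agonist) or nuclear plus cytoplasmic (antagonist) mean fluorescence intensity versus DMSO vehicle.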

Sequence of Estrogen receptor (Homo sapiens) + Estrogen receptor beta (Homo sapiens) (P03372 whole entry, looked up, the tested form may be a part): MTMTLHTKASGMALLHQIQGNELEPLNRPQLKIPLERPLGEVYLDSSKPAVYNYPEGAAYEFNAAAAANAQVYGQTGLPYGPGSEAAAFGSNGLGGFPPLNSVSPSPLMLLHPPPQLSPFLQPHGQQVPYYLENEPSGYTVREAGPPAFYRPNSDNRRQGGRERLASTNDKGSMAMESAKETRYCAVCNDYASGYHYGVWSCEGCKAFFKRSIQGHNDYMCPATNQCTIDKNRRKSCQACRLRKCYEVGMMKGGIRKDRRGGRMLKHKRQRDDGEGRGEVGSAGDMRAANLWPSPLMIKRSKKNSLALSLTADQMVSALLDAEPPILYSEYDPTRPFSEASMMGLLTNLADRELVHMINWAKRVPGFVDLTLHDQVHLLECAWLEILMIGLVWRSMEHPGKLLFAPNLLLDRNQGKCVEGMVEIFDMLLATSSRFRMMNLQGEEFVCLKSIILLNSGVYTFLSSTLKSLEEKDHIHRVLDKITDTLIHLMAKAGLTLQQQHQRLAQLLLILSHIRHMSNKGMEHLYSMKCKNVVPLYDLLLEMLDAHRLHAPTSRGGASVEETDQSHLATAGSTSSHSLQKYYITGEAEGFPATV
Sequence of Estrogen receptor (Homo sapiens) + Estrogen receptor beta (Homo sapiens) (Q92731 whole entry, looked up, the tested form may be a part): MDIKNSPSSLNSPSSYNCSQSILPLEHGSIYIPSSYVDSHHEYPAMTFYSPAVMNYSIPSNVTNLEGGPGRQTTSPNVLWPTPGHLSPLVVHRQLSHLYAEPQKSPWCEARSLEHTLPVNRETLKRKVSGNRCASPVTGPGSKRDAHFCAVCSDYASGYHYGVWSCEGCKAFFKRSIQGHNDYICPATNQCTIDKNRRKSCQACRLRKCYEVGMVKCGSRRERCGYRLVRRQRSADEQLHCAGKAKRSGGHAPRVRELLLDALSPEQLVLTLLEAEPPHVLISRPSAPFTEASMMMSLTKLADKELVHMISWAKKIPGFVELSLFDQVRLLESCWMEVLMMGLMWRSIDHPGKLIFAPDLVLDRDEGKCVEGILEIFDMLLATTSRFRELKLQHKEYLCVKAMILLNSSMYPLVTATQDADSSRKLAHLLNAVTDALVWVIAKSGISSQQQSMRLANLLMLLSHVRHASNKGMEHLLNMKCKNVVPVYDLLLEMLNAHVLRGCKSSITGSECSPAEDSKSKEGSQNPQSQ

Row | Compound | outcome | AC50
1 | CCOc1ccc2[nH]cc(C(=O)NCc3ccccc3)c(=O)c2n1 | inactive | –
2 | c1ccc2cc3ccccc3cc2c1 | inactive | –
3 | CC(C)c1nnc2ccc(-c3ocnc3-c3cc(F)ccc3F)cn12 | inactive | –
4 | c1ccc(C(O[C@@H]2CCCN(CCc3ccc4c(c3)OCO4)C2)c2ccccc2)cc1 | – | 31.5 µM (active)
5 | CCCCC(CC)C(=O)OCCOCCOCCOC(=O)C(CC)CCCC (stereo unspecified) | inactive | –
6 | CCCCCCOC(=O)CC(CC(=O)OCCCCCC)(OC(=O)CCC)C(=O)OCCCCCC | inactive | –
7 | O=C(O)[C@H](O)[C@@H](O)C(=O)O | inactive | –

molecular target: Androgen Receptor/SRC-1 Co-activator, AR (gene 367) (UniProt P10275); test: OT_AR_ARSRC1_0960: Odyssey Thera (OT) 16-hour HEK293T Protein-Complementation Assay for Androgen Receptor/SRC-1 Co-activator (AID 2283353);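 also: actives raise the signal above DMSO so potency reflects increased AR and SRC-1 complex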
Summary of the method: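 Interaction of AR with SRC-1 was followed by YFP fragment complementation in HEK293T cells after 16 h of dosing. Gain of nuclear-over-cytoplasmic 488 nm fluorescence against DMSO controls defined activity.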

Sequence of Androgen Receptor/SRC-1 Co-activator, AR (gene 367) (P10275 whole entry, looked up, the tested form may be a part): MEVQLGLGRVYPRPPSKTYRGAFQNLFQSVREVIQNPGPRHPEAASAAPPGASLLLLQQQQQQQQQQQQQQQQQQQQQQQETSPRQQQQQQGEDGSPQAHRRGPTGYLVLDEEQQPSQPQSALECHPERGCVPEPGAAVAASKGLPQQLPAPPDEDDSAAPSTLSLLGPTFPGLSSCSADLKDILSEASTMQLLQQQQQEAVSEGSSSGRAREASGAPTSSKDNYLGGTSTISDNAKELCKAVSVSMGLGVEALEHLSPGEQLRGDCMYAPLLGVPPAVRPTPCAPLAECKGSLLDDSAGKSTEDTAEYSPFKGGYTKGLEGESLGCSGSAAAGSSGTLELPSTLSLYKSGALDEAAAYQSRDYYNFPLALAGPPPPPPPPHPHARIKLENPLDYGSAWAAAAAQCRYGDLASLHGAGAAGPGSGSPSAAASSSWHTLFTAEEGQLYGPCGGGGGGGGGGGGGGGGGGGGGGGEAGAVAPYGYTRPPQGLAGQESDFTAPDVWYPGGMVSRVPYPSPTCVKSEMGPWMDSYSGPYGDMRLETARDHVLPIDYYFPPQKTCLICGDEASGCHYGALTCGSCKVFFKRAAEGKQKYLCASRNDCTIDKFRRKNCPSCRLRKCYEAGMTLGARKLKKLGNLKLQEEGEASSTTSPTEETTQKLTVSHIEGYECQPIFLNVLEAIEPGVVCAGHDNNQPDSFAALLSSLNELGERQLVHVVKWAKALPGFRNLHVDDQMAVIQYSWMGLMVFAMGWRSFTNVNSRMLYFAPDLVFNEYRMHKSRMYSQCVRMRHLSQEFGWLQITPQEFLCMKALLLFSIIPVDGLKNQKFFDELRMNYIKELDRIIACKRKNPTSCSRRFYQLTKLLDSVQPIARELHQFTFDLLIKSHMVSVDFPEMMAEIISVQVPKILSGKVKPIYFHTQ

Row | Compound | AC50 | outcome
8 | C=CCc1cc(S(=O)(=O)c2ccc(O)c(CC=C)c2)ccc1O | 69.1 µM (active) | –
9 | COc1cc2c(c(OC)c1OC)-c1ccc(OC)c(=O)cc1[C@@H](NC(C)=O)CC2 | 0.133 µM (active) | –
10 | COCc1nnc(-c2ccc[n+]([O-])c2)n1-c1c(Cl)c(Cl)cc2[nH]c(=O)c(=O)[nH]c12 | – | inactive
11 | CCCCCCCCCCCCCCCCOS(=O)(=O)O | – | inactive
12 | OCc1ccccc1 | – | inactive
13 | OCCOCCOCCO | – | inactive
14 | CCCCC(CC)C(=O)OCCOCCOCCOC(=O)C(CC)CCCC (stereo unspecified) | – | inactive
15 | CCc1cccc(CC)c1N | – | inactive
16 | CCCCCCOC(=O)CC(CC(=O)OCCCCCC)(OC(=O)CCC)C(=O)OCCCCCC | – | inactive
17 | CCCCOC(=O)c1ccccc1 | – | inactive
18 | COc1cc(C(C)C)c2c(c1)S(=O)(=O)N(COc1cc(=O)n3cccc(OCCN4CCCCC4)c3n1)C2=O | 10.6 µM (active) | –
19 | Cc1nc(-c2ccccn2)ncc1C(=O)Nn1cc(C)c2cc(F)ccc21 | – | inactive
20 | CCN(CC)C(=S)SSC(=S)N(CC)CC | 59.6 µM (active) | –

molecular target: Androgen Receptor/SRC-1 Co-activator, AR (gene 367) (UniProt P10275); test: OT_AR_ARSRC1_0480: Odyssey Thera (OT) 8-hour HEK293T Protein-Complementation Assay for Androgen Receptor/SRC-1 Co-activator (AID 2283354);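 also: hits raise the complementation signal above DMSO so AC50 marks enhancers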
Summary of the method: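 HEK293T cells stably expressing AR and SRC-1 fused to Venus YFP fragments, imaged 8 h after dosing. Complementation fluorescence scored as nuclear/cytoplasmic ratio at 488 nm in at least 400 cells per image; gain fitted versus DMSO.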

Row | Compound | AC50 | outcome
21 | C=CCc1cc(S(=O)(=O)c2ccc(O)c(CC=C)c2)ccc1O | 82.7 µM (active) | –
22 | COc1cc2c(c(OC)c1OC)-c1ccc(OC)c(=O)cc1[C@@H](NC(C)=O)CC2 | – | inactive
23 | COCc1nnc(-c2ccc[n+]([O-])c2)n1-c1c(Cl)c(Cl)cc2[nH]c(=O)c(=O)[nH]c12 | – | inactive
24 | CCCCCCCCCCCCCCCCOS(=O)(=O)O | – | inactive
25 | OCCOCCOCCO | – | inactive
26 | CCCCC(CC)C(=O)OCCOCCOCCOC(=O)C(CC)CCCC (stereo unspecified) | – | inactive
27 | CCCCCCOC(=O)CC(CC(=O)OCCCCCC)(OC(=O)CCC)C(=O)OCCCCCC | – | inactive
28 | CCCCOC(=O)c1ccccc1 | – | inactive
29 | COc1cc(C(C)C)c2c(c1)S(=O)(=O)N(COc1cc(=O)n3cccc(OCCN4CCCCC4)c3n1)C2=O | 18.1 µM (active) | –
30 | Cc1nc(-c2ccccn2)ncc1C(=O)Nn1cc(C)c2cc(F)ccc21 | – | inactive
31 | CCN(CC)C(=S)SSC(=S)N(CC)CC | 23.9 µM (active) | –
